# Laboratory results taken from the supplement of paper PMC12645437, “Orthogonal IMiD-Degron Pairs Induce Selective Protein Degradation in Cells” (ACS Chemical Biology, 2025).
# Whole data set: some 8,300 sequences, median “log2 fold change of degron read counts, EGFP-low vs EGFP+ sorted cells (limma voom), compound-induced degradation” near -1.1, cut for the highest 2% near 3.2. Shown is part of a subset that was picked to be rich in the highest values.
# T1: CRBN, Q96SW2
# T1 chain: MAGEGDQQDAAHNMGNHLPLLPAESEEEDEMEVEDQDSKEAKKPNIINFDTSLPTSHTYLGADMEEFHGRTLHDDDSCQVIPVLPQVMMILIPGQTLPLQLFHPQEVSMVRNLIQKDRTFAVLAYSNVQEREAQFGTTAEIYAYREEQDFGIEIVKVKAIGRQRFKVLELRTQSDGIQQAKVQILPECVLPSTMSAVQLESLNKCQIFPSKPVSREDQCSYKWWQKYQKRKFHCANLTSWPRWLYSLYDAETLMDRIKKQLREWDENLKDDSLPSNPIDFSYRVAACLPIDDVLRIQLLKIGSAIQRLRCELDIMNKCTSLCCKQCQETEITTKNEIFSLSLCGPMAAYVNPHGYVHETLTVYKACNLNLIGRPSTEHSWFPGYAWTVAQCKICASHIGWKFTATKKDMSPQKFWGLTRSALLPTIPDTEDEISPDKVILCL
# Molecular target: T1, CRBN, Q96SW2
# Experiment: log2 fold change of degron read counts, EGFP-low vs EGFP+ sorted cells (limma voom), compound-induced degradation; higher = more compound-induced degradation of the degron-EGFP fusion; degrons are variants of IKZF1/3 zinc finger 2; compound dose not given here
# Settings: Jurkat, 18 h
# [1] = compound: compound 19 (5-tert-butyl-thalidomide)
# [2] = compound: compound 22 (5-morpholino-thalidomide)
# [3] = compound: compound 33 (diphenyl IMiD analogue)
# 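Further: pooled lentiviral library of zinc finger degron-EGFP fusions in mCherry-positive Jurkat cells, FACS-sorted after compound exposure, with degron abundance counted by next-generation sequencing.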
Sequence,log2 fold change of degron read counts [1],log2 fold change of degron read counts [2],log2 fold change of degron read counts [3],log2 fold change of degron read counts (compound: thalidomide)
"FFCNQCGHGFTQKGNLLRHIKL [46F_47F_49N_50Q_52G_53H_54G_55F_67L_, Q9UKT9]",-2.03,-2.15,-2.79,-2.52
"LGCPICGFMCTQKGNLLRHIKL [46L_47G_49P_50I_52G_53F_54M_55C_67L_, Q9UKT9]",3.42,1.83,1.01,0.537
"LSCPICGFMCTQKGNLLRHIKL [46L_47S_49P_50I_52G_53F_54M_55C_67L_, Q9UKT9]",1.79,1.66,1.67,1.42
"LQCPICGFMCTQKGNLLRHIKL [46L_47Q_49P_50I_52G_53F_54M_55C_67L_, Q9UKT9]",0.655,2.15,2.04,3.55
"LWCPICGFMCTQKGNLLRHIKL [46L_47W_49P_50I_52G_53F_54M_55C_67L_, Q9UKT9]",2.86,3.37,2.86,1.56
"LKCPICGFMCTQKGNLLRHIKL [46L_47K_49P_50I_52G_53F_54M_55C_67L_, Q9UKT9]",-1.07,-2.03,-1.81,-0.667
"LVCPICGFMCTQKGNLLRHIKL [46L_47V_49P_50I_52G_53F_54M_55C_67L_, Q9UKT9]",0.688,2.15,2.09,2.63
"LTCPICGFMCTQKGNLLRHIKL [46L_47T_49P_50I_52G_53F_54M_55C_67L_, Q9UKT9]",0.987,1.84,2.27,2.3
"LYCPICGFMCTQKGNLLRHIKL [46L_47Y_49P_50I_52G_53F_54M_55C_67L_, Q9UKT9]",3.14,2.92,2.43,1.14
"LECPICGFMCTQKGNLLRHIKL [46L_47E_49P_50I_52G_53F_54M_55C_67L_, Q9UKT9]",-0.459,-0.68,1.22,2.37
"FVCPQCGAFFTQKGNLLRHIKL [46F_47V_49P_50Q_52G_53A_54F_55F_67L_, Q9UKT9]",-1.99,-1.44,-0.515,-0.988
"FCCPICGHFFTQKGNLLRHIKL [46F_47C_49P_50I_52G_53H_54F_55F_67L_, Q9UKT9]",-1.42,-2.1,-1.42,-1.48
"FACEICGHNFTQKGNLLRHIKL [46F_47A_49E_50I_52G_53H_54N_55F_67L_, Q9UKT9]",-2.91,-3.62,-3.22,-3.1
"FECSVCGHHFTQKGNLLRHIKL [46F_47E_49S_50V_52G_53H_54H_55F_67L_, Q9UKT9]",-3.39,-3.71,-3.71,-3.11
"FRCPICGHVFTQKGNLLRHIKL [46F_47R_49P_50I_52G_53H_54V_55F_67L_, Q9UKT9]",-2.24,-2.31,-0.964,-1.86
"LACEICGFFCTQKGNLLRHIKL [46L_47A_49E_50I_52G_53F_54F_55C_67L_, Q9UKT9]",1.23,0.591,0.235,0.329
"FKCEICGHCFTQKGNLLRHIKL [46F_47K_49E_50I_52G_53H_54C_55F_67L_, Q9UKT9]",-2.38,-3.82,-3.48,-2.98
"FQCEICGHGFTQKGNLLRHIKL [46F_47Q_49E_50I_52G_53H_54G_55F_67L_, Q9UKT9]",-3.85,-4.27,-2.95,-2.21
